IMPase cell inh – IMPase inhibition in cells. P97697. CHO-M1 cells, IP1 accumulation, HTRF TR-FRET ratio. inhibition (IP1 accumulation), % at 46.1 µM. 120,000 tested, under 10 active. AID 901; active = well fitted curve in the direction sought with a large enough effect in the signal ratio, not every such curve was filed as active; inconclusive = small, poorly fitted or top-dose-only effect, or a change in a side signal; inactive = no such curve, though single readings can be large or run the other way; the % refers to the signal ratio;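 also: cells stimulated with carbachol in lithium chloride buffer; plate controls were DMSO basal wells for no effect and reference inhibitor wells for full effect; higher means more IMPase inhibition seen as more IP1 and lower FRET ratio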
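Measured: the HTRF emission ratio (665/620 nm) plus the 620 nm donor channel, each fitted to the Hill equation to give AC50. Cells were CHO-M1 given compounds up to 46 uM and a 30 min carbachol stimulation at 37C.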
ALOX15B inhib – blocks human 15-lipoxygenase 2 activity | O15296 | purified 15hLO-2, xylenol orange hydroperoxide absorbance | Potency, µM (titrated, usually from 57.1 µM), without a hit: at the top dose activity change, negative = inhibition, most hits filed as inhibitors | 110,000 tested, 0.56% active | AID 881; also: potency is read from the fitted curve at half-maximal effect; nearly all actives have a fitted effect of over 60% in size
Target sequence (O15296 whole entry, looked up): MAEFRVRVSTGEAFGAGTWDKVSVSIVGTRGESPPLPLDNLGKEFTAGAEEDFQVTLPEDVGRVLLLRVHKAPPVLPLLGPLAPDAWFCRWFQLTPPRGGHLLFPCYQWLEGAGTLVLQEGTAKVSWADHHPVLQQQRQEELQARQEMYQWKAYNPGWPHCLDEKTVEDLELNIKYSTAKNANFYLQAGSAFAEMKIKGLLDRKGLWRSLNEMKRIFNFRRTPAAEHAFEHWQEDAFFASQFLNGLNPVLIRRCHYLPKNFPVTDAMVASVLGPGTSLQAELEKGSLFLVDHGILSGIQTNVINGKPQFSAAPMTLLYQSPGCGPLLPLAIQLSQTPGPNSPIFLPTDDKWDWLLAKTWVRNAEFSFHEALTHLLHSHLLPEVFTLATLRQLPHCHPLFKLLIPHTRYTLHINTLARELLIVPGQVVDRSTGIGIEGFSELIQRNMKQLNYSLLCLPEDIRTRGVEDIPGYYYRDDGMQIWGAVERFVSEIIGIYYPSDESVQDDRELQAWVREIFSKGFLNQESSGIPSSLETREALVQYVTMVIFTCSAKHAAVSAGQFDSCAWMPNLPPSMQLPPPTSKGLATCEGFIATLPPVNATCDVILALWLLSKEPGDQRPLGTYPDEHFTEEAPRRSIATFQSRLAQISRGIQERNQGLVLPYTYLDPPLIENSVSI
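Screening format was qHTS against 50 nM purified 15hLO-2 in Hepes pH 7.5 with detergent. Activity follows hydroperoxide formation from 45 uM arachidonic acid, measured as 573:405 nm absorbance ratio of the ferric-xylenol orange complex.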
ALOX12 inhib – 12-hLO (ALOX12) enzyme inhibition; P18054; 150,000 tested, 0.12% active; purified 12-hLO, xylenol orange hydroperoxide absorbance; Potency, µM (top dose mostly 57.1 µM), for inactives: at the highest dose activity change, negative = inhibition, actives largely listed as inhibitors; AID 1452; also: potency is read from the fitted curve at half-maximal effect; nearly all actives have a fitted effect of over 55% in size
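Hydroperoxide output read as Fe(III)-xylenol orange absorbance, 573-to-405 nm ratio, after 30 min reaction with 40 uM arachidonic acid. Enzyme: 150 nM purified human 12hLO, 15 min compound preincubation; 25 mM Hepes pH 7.0, room temperature.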
PNC inhibitor – blocks assembly of the perinucleolar compartment | PC3M PTB-GFP, PNC prevalence imaging, 16 h; stronger effect = lower value | activity change (PNC), negative = inhibition, % at 10 µM | 140,000 tested, 3.1% active | AID 2417;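 active = readout at or below -70, meaning at least 70% loss of cells showing the perinucleolar compartment, a nuclear body marking cancer cells; inconclusive = readout between -30 and a set limit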;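 also: plate controls were DMSO wells for no effect and camptothecin positive control wells for full effect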
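PC3M cells stably expressing PTB-GFP, 750–1000 cells/well, treated 16 h at 37 °C with compound (23 nl of library stock), in duplicate. After paraformaldehyde fixation and Hoechst stain, imaged at 20x; PNC prevalence scored by image analysis.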
HPGD block – inhibitors of human 15-hydroxyprostaglandin dehydrogenase (HPGD); Potency, µM, inactives show at the top dose activity change, negative = inhibition, usual class: inhibitors; 150,000 tested, 4.3% active; P15428; purified HPGD, NADH fluorescence kinetic, PGE2 substrate; active = well fitted inhibition curve with a large enough effect, not every such curve was filed as active; inconclusive = small, poorly fitted or top-dose-only effect, or another doubt; inactive = no such curve, though single readings can be large or run the other way; also: potency is read from the fitted curve at half-maximal effect
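20 nM HPGD preincubated 15 min at room temperature with compound in 50 mM Tris-HCl pH 8, 0.01% Tween 20. Started with 1 mM NAD+ and 30 uM prostaglandin E2; NADH fluorescence (360/450 nm) read 5 times over 30-s intervals, last minus first.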
IMPase Li inh – IMPase inhibition in cells with lithium potentiation; CHO-M1 cells, IP1 TR-FRET (IP-One), carbachol + lithium; Potency, µM (top dose mostly 59.4 µM), inactives show at the highest dose activity, negative = IMPase inhibition, hits mostly inhibitors; 210,000 tested, 0.35% active; AID 1457;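 also: IP1 builds up when IMPase is blocked and the TR-FRET signal falls; potency is read from the fitted curve at half-maximal effect; plate controls were basal vehicle for no effect and high inhibitor control for full effect; nearly all actives have a fitted effect of over 50% in size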
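Lithium-sensitised IP1 accumulation assay; M1-expressing CHO cells treated 30 min at 37C with compound. Competitive antibody detection by time-resolved FRET followed a 10 min room-temperature lysis step.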
Starred values were filed as active, the others as inactive; [ ] = dose if it differs, or a comment. Shown are actives, neighbours in structure and some others; about 5.4% of the full set was active somewhere. Unless noted, calls follow the shape of the dose curve; as a rule, active = well fitted curve in the direction sought with a large enough effect; inconclusive = small, poorly fitted or top-dose-only effect, or another doubt; inactive = no such curve, though single readings can be large; an effect the other way counts as inactive or inconclusive. Unless noted, % is scaled to controls: 0 for no effect and ±100 for the full control effect.

O=C(NCc1ccc(Cl)cc1)C1CCC(CNc2c(N3CCCCC3)c(=O)c2=O)CC1 (centres undefined) was read as ALOX12 inhib -2%, PNC inhibitor -26, HPGD block -28% and IMPase Li inh 13%.
Screening COc1cccc2c1OC(=O)CC2c1ccc(C)cc1 (centres undefined) returned ALOX15B inhib -13%[0.0915 µM], ALOX12 inhib -17%[0.00818 µM], HPGD block inconclusive and IMPase Li inh 4%.
`Cn1c(=O)oc2cc(S(=O)(=O)N3CCCC(C(=O)NC4CCCc5ccccc54)C3)ccc21` (centres undefined) gave IMPase cell inh 7, ALOX15B inhib 1%, ALOX12 inhib -6%, PNC inhibitor -1, HPGD block inconclusive and IMPase Li inh 10%[38.3 µM].
`CN1/C(=C\C(=O)c2cccnc2)C(C)(C)c2ccccc21` gave IMPase cell inh 4, ALOX12 inhib -1%, PNC inhibitor -27, HPGD block -2% and IMPase Li inh -5%.
`O=C(O)C1CC(=O)N(c2ccc(OCc3ccccc3)cc2)C1` (centres undefined) gave IMPase cell inh 3, ALOX15B inhib -2%, ALOX12 inhib 7%, PNC inhibitor inconclusive, HPGD block -18% and IMPase Li inh 17%[38.3 µM].
COc1cc(C(=O)NCc2ccccc2)cc(Br)c1OC was read as ALOX12 inhib -2%, PNC inhibitor inconclusive, HPGD block 22µM* and IMPase Li inh -9%.
For Cc1ccc(-c2c(C#N)c(N)nc3c2CCCC3)o1 the results were IMPase Li inh 3%.
Screening C1CNCCN1 returned ALOX15B inhib 2%, ALOX12 inhib -6%, HPGD block -2% and IMPase Li inh 4%.
`CSCSC1=C(C#N)C(c2ccc(Cl)cc2)C(C(C)=O)=C(C)N1` (centres undefined) gave IMPase cell inh 6, ALOX15B inhib inconclusive, ALOX12 inhib -14%, PNC inhibitor -23, HPGD block 32µM* and IMPase Li inh 26%.
For CCC(C(=O)O)N1C(=O)/C(=C/c2cccn2C)SC1=S (centres undefined) the results were ALOX12 inhib -15%, PNC inhibitor 7, HPGD block inconclusive and IMPase Li inh -11%.
For Cc1cc(C)n(CCc2nc(-c3ccc(F)cc3)cs2)n1 the results were ALOX12 inhib -1%, PNC inhibitor 50, HPGD block 25µM* and IMPase Li inh -5%.
Screening COc1ccc(/C=C2/C(=O)N(Cc3ccccc3)N=C2C)cc1 returned ALOX12 inhib -6%, PNC inhibitor -4, HPGD block -29% and IMPase Li inh 11%.
`Cc1cc(SCC(=O)Nc2nsc(-c3ccc(C(C)(C)C)cc3)n2)nc2ccccc12` gave IMPase cell inh 6.
Cn1c(=O)oc2cc(S(=O)(=O)N3CCCC3)ccc21 was read as IMPase cell inh -1, ALOX15B inhib -1%, ALOX12 inhib 2%, PNC inhibitor 7, HPGD block -11% and IMPase Li inh 0%[38.3 µM].
Screening CCCCC/C=C\C\C=C/C=C/C=C/[C@@H](SCC(NC(C)=O)C(=O)O)[C@@H](O)CCCC(=O)O (some centres undefined) returned ALOX12 inhib 6%, HPGD block -4% and IMPase Li inh -1%.
`CCOC(=O)c1nnn(-c2nonc2N)c1CN1CCc2ccccc2C1` gave IMPase cell inh 5, ALOX15B inhib -2%, ALOX12 inhib -4%, PNC inhibitor -83*, HPGD block 0% and IMPase Li inh 6%.
`C=CCSc1nc2c(c(=O)[nH]c(=O)n2C)n1C(C)C` gave IMPase cell inh 4, ALOX15B inhib 3%, ALOX12 inhib -5%, PNC inhibitor -8, HPGD block 18µM* and IMPase Li inh 6%[38.3 µM].
For Nc1nc(N)c2nc(CNc3ccc(C(=O)N[C@H](CCC(=O)O)C(=O)O)cc3)cnc2n1 the results were IMPase cell inh 0, ALOX15B inhib 20% and ALOX12 inhib -2%.
Screening C[C@@H](CN1CCC(Cc2ccccc2)CC1)[C@H](O)c1ccc(O)cc1 returned IMPase cell inh 13, ALOX15B inhib 17% and ALOX12 inhib -9%.
`CCOC(=O)c1c(C)c(C(=O)NCCOC)c(C)n1CC` gave IMPase cell inh 0, ALOX15B inhib 4%, ALOX12 inhib 2%, PNC inhibitor 9, HPGD block 8.9µM* and IMPase Li inh 52%[38.3 µM].
For Cc1cccc2nc(-c3cccc(NC(=O)Cc4ccccc4)c3)cn12 the results were ALOX12 inhib 1%, PNC inhibitor -109*, HPGD block -24% and IMPase Li inh 4%.
Screening S=C(NCc1ccccc1)NCc1ccccc1 returned IMPase cell inh 5, ALOX15B inhib -17%, ALOX12 inhib inconclusive, PNC inhibitor -22, HPGD block 14µM* and IMPase Li inh 22%[38.3 µM].
`Cc1cc(NC(=O)CSc2nc(-c3ccco3)cc(C(F)(F)F)n2)no1` gave IMPase cell inh -15, ALOX12 inhib 13%, PNC inhibitor -116*, HPGD block -25% and IMPase Li inh 2%.
For CC(=O)NS(=O)(=O)c1ccc(NC(=O)COc2ccc(C(=O)c3ccccc3)cc2)cc1 the results were ALOX12 inhib -2%, PNC inhibitor -12, HPGD block 25µM* and IMPase Li inh -7%.
CCC1Oc2ccccc2N(CC(=O)Nc2ccc3c(c2)OCCO3)C1=O (centres undefined) was read as IMPase cell inh -15[1.84 µM], ALOX12 inhib 0%, PNC inhibitor -94*, HPGD block -4% and IMPase Li inh 0%.
For COc1ccc(CC(=O)Nc2oc(-c3ccccc3)c(-c3ccccc3)c2C#N)cc1OC the results were IMPase cell inh 1, ALOX12 inhib 3%, PNC inhibitor -100*, HPGD block inconclusive and IMPase Li inh 12%.
Screening CC1(C)CC(=O)C=C(Nc2ccc(S(N)(=O)=O)cc2)C1 returned IMPase cell inh 7, ALOX15B inhib 1%, ALOX12 inhib -1%, PNC inhibitor inconclusive, HPGD block -11% and IMPase Li inh 20%[38.3 µM].
Screening Cc1cc(C)n(-c2ccc(Cl)c(C(=O)Nc3ccc(-c4nnc5n4CCCCC5)cc3)n2)n1 returned IMPase cell inh 2, ALOX15B inhib 12%, ALOX12 inhib 1%, PNC inhibitor 20, HPGD block 1.8µM* and IMPase Li inh 0%[38.3 µM].
Screening Cc1noc(NS(=O)(=O)c2ccc(N/C=C/C(=O)c3ccc(F)cc3)cc2)c1C returned IMPase Li inh 1%.
For Cc1nc2ccccn2c1C(=O)N/N=C/c1cc(C)n(-c2ccc(Cl)cc2)c1C the results were IMPase cell inh 9, ALOX12 inhib -1%, PNC inhibitor -100*, HPGD block inconclusive and IMPase Li inh 17%.

Screening data: PubChem BioAssay, National Center for Advancing Translational Sciences (NCATS)
